Among the data in the supplement of paper PMC7156485 are cell number values, retold here.

± gives the standard deviation of the averaged measurements.
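Also: TDF denotes transformed human dermal fibroblasts of mesenchymal origin.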

The subject of one experiment is HCC1569. As to the kind of experiment: cell number relative to DMSO (% of DMSO); higher = more cells (less growth inhibition / toxicity). Particulars: concentration: 10 µM; 24 h. The gist of the method: (§1)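 Using 384-well plates with 800 cells per well in RPMI plus 10% FBS, HCC1569 and TDF cells were exposed to compounds at 10 µM, in triplicate, for 24 h at 37 °C. Imaging of six fields per well at ×10 followed H1.0 and DAPI staining. The reported quantity, H1.0 nuclear intensity or cell number, is a median of replicates given as percent of the plate control, and HCC1569 values were smoothed for positional effects.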
`O=C(O)c1ccccc1C(=O)Nc1ccc(-c2ccccc2)cc1` [2-[([1,1'-biphenyl]-4-ylamino)carbonyl]benzoic acid] came in with a cell number of 104.

In the case of `COc1ccc(C=CC(=O)Nc2ccccc2C(=O)O)cc1OC` [Tranilast], the cell number turned out to be 99.2 ± 2.1. The same measure, in the same setting: then `O=C(COc1ccc(C(=O)c2ccccc2)cc1)NC1CCN(Cc2ccccc2)CC1` [2-(4-benzoylphenoxy)-N-(1-benzyl-4-piperidinyl)acetamide], with 81.9.

On to `COC(C)(C)CCCC(C)CC=CC(C)=CC(=O)O` (stereo not given) [Methoprene acid], for which the cell number worked out at 104. Same read-out and setting: next, `CCCCCC=CCC=CCCCCCCCC(=O)NCC(=O)O` [N-Linoleoylglycine]: 105; `CCCCC(=O)O[C@]1(C(=O)CO)[C@@H](C)C[C@H]2[C@@H]3CCC4=CC(=O)C=C[C@]4(C)[C@@]3(F)[C@@H](O)C[C@@]21C`: 96.4; `COc1cc(Nc2c(C#N)cnc3cc(OCCCN4CCN(C)CC4)c(OC)cc23)c(Cl)cc1Cl` [Bosutinib]: 67. Molecule `Nc1ncnc2c1ncn2C1CCCO1` (stereo not given) came in with a cell number of 76.9. The same measure, in the same setting: next, `CCCCCC=CCC(O)C=CC=CC=CC(O)CCCC(=O)O` [5(S),12(R)-DIHETE all trans]: 99.8.

A further experiment concerns TDF. Described as above. Particulars: concentration: 10 µM; 24 h. The gist of the method: as §1
`O=C1Cc2c([nH]c3ccc([N+](=O)[O-])cc23)-c2ccccc2N1` [Alsterpaullone]: the cell number amounted to 72.6 ± 41.

Regarding `O=C1c2ccccc2-c2n[nH]c3cccc1c23`, the cell number worked out at 107.

`CC1COc2c(N3CCN(C)CC3)c(F)cc3c(=O)c(C(=O)O)cn1c23` (stereo not given) [Ofloxacin] gave a cell number of 101 ± 5.3. Regarding `CCCCCCCCCCCCCCCC(=O)OCC=C(C)C=CC=C(C)C=CC1=C(C)CCCC1(C)C` [Retinyl palmitate], the cell number was 99.2. Take `CCOC(=O)OC(C)OC1=C(C(=O)Nc2ccccn2)N(C)S(=O)(=O)c2ccccc21` (stereo not given) [Ampiroxicam]: the cell number was found to be 94.9. The same measure, in the same setting: next, `Nc1cc(=O)nc(N)[nH]1` [2,6-Diamino-4-pyrimidinone]: 104. The same measure, in the same setting: next, `CS(=O)(=O)O.O=C1Nc2ccc(-c3cccnc3)cc2C1=Cc1ccc[nH]1` [JAK3 Inhibitor VI]: 47.7; `COc1cc(CC(=O)O)ccc1O` [4-Hydroxy-3-methoxyphenylacetic acid]: 106. The same measure, in the same setting: next, `Cl.Cl.Fc1ccc(C(c2ccc(F)cc2)N2CCN(CC=Cc3ccccc3)CC2)cc1` [Flunarizine.2HCl]: 105. Regarding `O=c1cc(-c2ccc(O)c(O)c2)oc2cc(O)cc(O)c12` [Luteolin], the cell number was found to be 62.6 ± 57.

In the case of `COC1C(OC(N)=O)C(O)C(Oc2ccc3c(O)c(NC(=O)c4ccc(O)c(CC=C(C)C)c4)c(=O)oc3c2C)OC1(C)C.[Na+]` (stereo not given) [Novobiocin.Na], the cell number was 112. On the same count and under the same terms, next, `CC1CCc2c(N3CCC(O)CC3)c(F)cc3c(=O)c(C(=O)O)cn1c23` (stereo not given) [Nadifloxacin]: 89.2. Still for that read-out and setting: then `C[N+]1(CCCCC[N+]2(C)CCCC2)CCCC1.O=C([O-])C(O)C(O)C(=O)O.O=C([O-])C(O)C(O)C(=O)O` [Pentolinium di[L(+)-tartrate]], with 110; and `O=C(Nc1cccc(C(=O)Nc2ccc(S(=O)(=O)[O-])c3cc(S(=O)(=O)[O-])cc(S(=O)(=O)[O-])c23)c1)Nc1cccc(C(=O)Nc2ccc(S(=O)(=O)[O-])c3cc(S(=O)(=O)[O-])cc(S(=O)(=O)[O-])c23)c1.[Na+].[Na+].[Na+].[Na+].[Na+].[Na+]`, with 110; and `CSc1nc(-c2ccnc(NC(C)c3ccccc3)c2)c(-c2ccc(F)cc2)[nH]1` (stereo not given) [p38 MAP Kinase Inhibitor III], with 107. Same read-out and setting: next, `CCC1=C(C)CN(C(=O)NCCc2ccc(S(=O)(=O)NC(=O)NC3CCC(C)CC3)cc2)C1=O` (stereo not given) [Glimepiride]: 111; `CN1CCN(c2c(F)cc3c(=O)c(C(=O)O)cn(CCF)c3c2F)CC1` [Fleroxacin]: 87.2.

For `CC(C)CC(NC(=O)C1OC1C(=O)O)C(=O)NCCCCN=C(N)N` (stereo not given), the cell number amounted to 96.3 ± 6.9. On the same count and under the same terms, then `Cl.NCC1OC(C23CC4CC(CC(C4)C2)C3)Cc2c1ccc(O)c2O` (stereo not given), with 68.9; and `CC[C@H](C(=O)Nc1ccccc1N1CCCC1)c1ccccc1` [(2S)-2-Phenyl-N-[2-(1-pyrrolidinyl)phenyl]butanamide], with 103; and `Cc1cccc(-c2[nH]ncc2-c2ccc3ncccc3n2)n1`, with 95.3.
